Assay results from PubChem BioAssay AID1520 (The Scripps Research Institute Molecular Screening Center, 2009).
Some of the results follow. Active and inactive are the calls of the source.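 How the source made its calls: active means cell growth inhibition above the hit limit set in the earlier mutant JAK2 cell screen (cut at about 27% in these data); inactive means the rest.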

Test: parental Ba/F3 cell viability inhibition, counter-screen for JAK2V617F inhibitor project, murine pro-B, CellTiter-Glo luminescence (AID 1520);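 further: plate controls were DMSO-treated cells for no effect and JAK Inhibitor I control wells for full effect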
Conditions: at 5.6 µM, active compounds read high

In the case of `CN(C)CC1Oc2ccccc2OC1(O)c1ccccc1` (stereo unspecified), the inhibition is reported as 34.6% (active).
